Measured values reported in PubChem BioAssay (NCI).
“And” between values parts separate entries of the source, which are not always exact repeats. Identical values can stand only once. Compounds without any hit were thinned out: in the full panel of roughly 83,000, 20% have a hit.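 Negative percent growth values reflect cell death: -40 means 40% of the cells present at the start died, and -100 means all died.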 Unmarked numbers belong to inactive results. The source made the active and inactive calls. Rule for the calls: active = growth percent below 10; inactive = the rest.

Test system: MDA-MB-468 breast
Assay: NCI-60 one-dose screen, 48 h (100 = growth as untreated, 0 = no growth, -100 = all killed)
Conditions: 10 µM unless noted

Row | SMILES | growth
1 | Brc1ccc(-c2cnc3nonc3n2)cc1 | 50.1%
2 | O=C(NC(=S)Nc1ccc(-c2nc3ccccc3[nH]2)cc1)c1ccc2ccccc2c1 | 13.6%
3 | C=C1C(=O)O[C@H]2[C@H]1CC/C(CNC(=O)CCc1ccc(OC)cc1)=C\CC[C@@]1(C)O[C@@H]21 | 32.1%
4 | CCCCN(CC)CCCCCCCCCCN1CCCc2cc(OC)ccc21 | 40.8%
5 | CCC[CH2][Sn]1([CH2]CCC)[O]C2C(CO)OC(n3ccc(N)nc3=O)C2[O]1 (centres undefined) | -82.9% (active)
6 | O=S1SC(c2ccccc2)=NN1c1cc(F)cc(F)c1 (centres undefined) | 44.4%
7 | C=C(C)[C@@H]1CC[C@]2(CO)CC[C@]3(C)[C@H](CC[C@@H]4[C@@]5(C)CCC(NCCc6ccc(O)cc6)C(C)(C)[C@@H]5CC[C@]43C)[C@@H]12 (some centres undefined) | -91.7% (active)
8 | CN1CCN(C(=O)c2c3c(n4ccccc24)C(=O)c2ncccc2C3=O)CC1 | 88.4%
9 | Oc1ccc(-c2nnc3c4[nH]ccc4ncn23)cc1 | 117%
10 | COc1ccc2c(c1)C=C1CSCC3=Cc4cc(OC)ccc4OC13O2 | 21.3%
11 | Cc1cccc(Cl)c1NC(=O)c1cnc(Nc2cc(N3CCOCC3)cc(N3CCOCC3)c2)s1 | -8.47% (active)
12 | Nc1nc(-c2cccc(Br)c2)cc(-c2cc3ccccc3oc2=O)n1 | 91.8%
13 | CC1(C)c2[nH]c3ccccc3c2C[C@]2(C)[C@H]3C(=O)C=C4[C@@H]5C[C@@](C)(C(N)=O)CC[C@]5(C)CC[C@@]4(C)[C@]3(C)CC[C@@H]12 | 56.4%
14 | CCO/C=N/C1=C(C#N)C(c2ccc(Cl)cc2)c2sc3c(C)cccc3c2O1 (centres undefined) | -3.01% (active)
15 | CN1CCN(c2nc(-c3cccc4ccccc34)nc3sc4c(c23)CCCCCC4)CC1 | 77.3%
16 | CCOCC[P+](c1ccccc1)(c1ccccc1)c1ccccc1 | 2.17% (active)
17 | O=C(O)CSCC(=O)Nc1cc(C(F)(F)F)ccc1Cl | 105%
18 | c1coc(CSc2ncnc3nc[nH]c23)c1 | 96%
19 | O=C1C=CC2=C3c4cc(O)c(O)cc4CC3(O)COC2=C1O (centres undefined) | 102%
20 | CC(C)CCOc1ccc(-c2n[nH]c(C(F)(F)F)c2-c2cncc(C#N)c2)c(O)c1 | -26.4% (active)

Row | SMILES | growth
21 | c1cn2c(ccc3nc(-c4cn[nH]c4)c4c(c32)CCCC4)n1 | 42%
22 | N#CC1=C(/N=C/c2ccccc2)Oc2c(ccc3ccccc23)C1c1ccccc1 (centres undefined) | 6.43% (active)
23 | C[C@@H]1C[C@H]2C(=O)OCC(NC(=O)[C@H](Cc3cc(F)cc(F)c3)NC(=O)Nc3ccc(Cl)cc3F)C(=O)N3CCC[C@H]3C(=O)N3CCCC[C@H]3C(=O)N[C@@H](C)C(=O)N2C1 (some centres undefined) | -6.95% (active)
24 | CCOC(=O)CO | 99%
25 | CCOc1ccccc1CN1CCc2nc3cc(C(C)(C)C)[nH]n3c(=O)c2C1 | 105%
26 | CS(=O)(=O)c1ccc(-c2cc3c(oc2=O)-c2ccccc2OC3O)cc1 (centres undefined) | 91.6%
27 | COc1ccc(-c2c(N)n[nH]c2-c2cc3c(c(OC)c2OC)OCO3)cc1 | 104%
28 | CCOC(=O)c1cc(C(=O)c2ccc(O)c(O)c2)n2ccc(-c3ccn4c(C(=O)c5ccc(O)c(O)c5)cc(C(=O)OCC)c4c3)cc12 | 112%
29 | Cc1cn(C2CCCCC2)c(=O)[nH]c1=O | 105%
30 | COc1ccc(-c2ccc3cnc4sc(-c5ccc(OC)cc5)nc4c3n2)cc1 | 96.5%
31 | CC1(C)[C@H](O)CC[C@]2(C)[C@@H]1CC[C@@]13C[C@@H](CC[C@H]12)[C@@](O)(CO)C3 | 106%
32 | CC(C)CCN(CCC(C)C)CC(O)c1cc2c(c3ccccc13)CCCC2 (centres undefined) | 54%
33 | CC1(C)[C@@H](O)CC[C@]2(C)[C@H]3CC[C@@H]4[C@H]5[C@H](C(=O)/C=C\c6ccncc6)CC[C@]5(O)CC[C@@]4(C)[C@]3(C)CC[C@@H]12 | 17.5%
34 | C/C(=N\NC(=S)N1CC2CCC(CC2)C1)c1ccccn1 | -14.9% (active)
35 | CN(C)c1ccc(/C=c2\s/c(=C\C(=O)C(C)(C)C)[nH]c2=O)cc1 | 109%
36 | CCOC(=O)C(N)Cc1cc(I)c(O)c(I)c1 (centres undefined) | 101% and 113%
37 | N/C(=N\C(N)=N\c1nc2ccccc2s1)c1ccc(Cl)cc1 | 94.6%
38 | Cc1ccc2nc3nc4ccc[nH]c4cc3c2c1 | -57.7% (active)
39 | COc1cc(/C=N/NC(=O)c2cnn3c2NC(c2ccccc2)C3)ccc1Oc1ccccc1 (centres undefined) | 6.71% (active)
